# Compound activity (PubChem BioAssay)
# DT40 TDP1 no CPT: qHTS for Inhibitors of human tyrosyl-DNA phosphodiesterase 1 (TDP1): qHTS in cells in absence of CPT. DT40 Tdp1-/- hTDP1 cells, no CPT, ATP luminescence, 48 h. Potency, µM (top dose mostly 46.2 µM), without a hit: at the top dose activity change, negative = growth inhibition, usual class: inhibitors. hit rate 15% among 420,000. AID 686978, 2013; further: nearly all actives have a fitted effect of over 55% in size
#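 Compound effects on proliferation are scored in DT40 Tdp1-/-;hTDP1 cells in the absence of CPT. ATP levels (CellTiter-Glo luminescence) are recorded after a ≥48 hr, 37 °C incubation.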
# DT40 TDP1 CPT: qHTS for Inhibitors of human tyrosyl-DNA phosphodiesterase 1 (TDP1): qHTS in cells in presence of CPT; hit rate 12% among 420,000; chicken DT40 Tdp1-/-;hTDP1 cells + 20 nM CPT, ATP luminescence, 48 h; Potency, µM (top dose mostly 46.2 µM), without a hit: at the top dose activity change, negative = growth inhibition, most hits filed as inhibitors; further: nearly all actives have a fitted effect of over 55% in size
#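 Chicken DT40 Tdp1-/- cells complemented with human TDP1, 400 cells/well, exposed to compounds plus 20 nM camptothecin for at least 48 h at 37 C; viability read as ATP content by CellTiter-Glo luminescence.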
# 12-LOX inh: Primary qHTS assay for inhibitors of human arachidonate 12S-lipoxygenase (ALOX12): Round 2; Polyunsaturated fatty acid lipoxygenase ALOX12 (Homo sapiens), P18054; purified 12hLO, xylenol orange hydroperoxide absorbance; Potency, µM (doses to about 108 µM), without a hit: at the top dose activity change, negative = inhibition, most hits filed as inhibitors; hit rate 1.1% among 580,000; AID 1671190, 2021
# Target sequence (P18054 whole entry, looked up): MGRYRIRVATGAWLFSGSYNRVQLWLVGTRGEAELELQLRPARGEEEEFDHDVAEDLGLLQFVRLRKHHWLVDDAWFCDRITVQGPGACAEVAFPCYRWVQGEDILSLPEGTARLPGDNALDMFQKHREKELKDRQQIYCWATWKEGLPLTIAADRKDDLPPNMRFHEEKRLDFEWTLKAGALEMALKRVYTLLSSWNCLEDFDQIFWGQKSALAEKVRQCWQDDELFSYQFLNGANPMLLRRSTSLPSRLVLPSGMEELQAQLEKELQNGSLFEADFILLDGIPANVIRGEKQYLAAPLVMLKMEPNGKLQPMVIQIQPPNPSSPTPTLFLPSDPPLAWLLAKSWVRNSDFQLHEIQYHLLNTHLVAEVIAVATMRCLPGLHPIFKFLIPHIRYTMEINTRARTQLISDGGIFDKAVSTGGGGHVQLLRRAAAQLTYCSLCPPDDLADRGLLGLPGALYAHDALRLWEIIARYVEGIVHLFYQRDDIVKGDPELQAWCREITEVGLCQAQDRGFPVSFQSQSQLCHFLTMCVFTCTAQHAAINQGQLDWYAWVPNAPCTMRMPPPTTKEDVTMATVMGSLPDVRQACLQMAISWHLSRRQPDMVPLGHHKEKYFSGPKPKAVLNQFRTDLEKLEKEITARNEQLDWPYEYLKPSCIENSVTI
#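 Purified human 12hLO (150 nM final) in 25 mM Hepes, 0.01% Triton X-100, pH 7.0 was preincubated 15 min at room temperature with compound. Then 40 uM arachidonic acid was added, 30 min. Hydroperoxide was read by Fe-XO absorbance ratio 573/405 nm.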
# RORg inh: qHTS for inhibitors of ROR gamma transcriptional activity; Nuclear receptor ROR-gamma (Mus musculus), P51450; Drosophila S2 Gal4-RORgamma UAS-luciferase reporter, 20 h; Potency, µM (doses to about 53.6 µM), inactives show top-dose activity change, negative = inhibition, hits mostly inhibitors; hit rate 5.4% among 310,000; further: nearly all actives have a fitted effect of over 60% in size
#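 Compounds are pin-transferred onto Drosophila Schneider cells expressing a copper-inducible Gal4–ROR gamma transactivation domain fusion. After 1 hr, copper sulfate is added to 700 uM final; luciferase is read 20 hr later.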
# ELG1 DNA repair: qHTS screen for small molecules that inhibit ELG1-dependent DNA repair in human embryonic kidney (HEK293T) cells expressing luciferase-tagged ELG1; HEK293T ELG1-luciferase reporter, luminescence, 16 h; DNA damage induced by 5-fluorouridine; Potency, µM (titrated, usually from 46.1 µM), for inactives: at the highest dose activity change, negative = inhibition, hits mostly inhibitors; hit rate 2.3% among 330,000; further: nearly all actives have a fitted effect of over 55% in size
#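 Step one: seed 2,000 cells per well. Step two: pin-transfer compound or DMSO alongside 5-fluorouridine. Step three: incubate 16 hr, 37 °C, 5% CO2. Step four: add ONE-Glo, wait 30 min, read luminescence.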
# VP16 counter: VP16 counterscreen qHTS for inhibitors of ROR gamma transcriptional activity; Drosophila S2 Gal4-VP16 UAS-luciferase, luminescence, 20 h; hit rate 3.5% among 310,000; Potency, µM (titrated, usually from 53.6 µM), without a hit: at the top dose activity, negative = inhibition, hits mostly inhibitors;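 further: Gal4-VP16 expression switched on by copper sulfate through the metallothionein promoter; nearly all actives have a fitted effect of over 50% in size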
# * = called active by the depositor; ? = inconclusive; . = no result given; [ ] = another dose, or the depositor's remark. This is a sample that favours compounds with a hit; in the whole collection about 15% have one here. The call rests on the fitted dose curve; in most records, active means well fitted curve in the direction sought with a large enough effect; inconclusive means small, poorly fitted or top-dose-only effect, or another doubt; inactive means no such curve, though single readings can be large; an effect the other way counts as inactive or inconclusive. On the % scale 0 is the no-effect control and ±100 the full control effect; potency means the concentration at half of the fitted maximal effect.
SMILES,DT40 TDP1 no CPT,DT40 TDP1 CPT,12-LOX inh,RORg inh,ELG1 DNA repair,VP16 counter
O=C(Nc1cc(S(=O)(=O)N2CCCCC2)ccc1N1CCOCC1)c1ccc(F)cc1,-25.9%,?,-10.0%,.,-10.7%,.
COc1cccc(-c2nnc(-c3ccco3)o2)c1,29.1µM*,?,8.6%,-34.7%,?,-28.3%
Cc1nn(Cc2ccc(Cl)cc2)c(C)c1NC(=O)c1cc(-c2ccc3c(c2)OCO3)on1,14.6µM*,23.1µM*,-11.9%,15.2%,18.4µM*,-14.1%
Cc1nc2ccccc2c(C)c1CC(=O)NC(C)(C)C,.,.,-6.4%,.,.,.
Fc1cccc(-c2cc3nc4c(c(N5CCOCC5)n3n2)CCCC4)c1,?,18.4µM*,-8.4%,-11.9%,?,7.8%
CCc1noc(-c2nc(-c3cccc(F)c3)no2)n1,.,.,11.2%,.,.,.
COCc1cc(=O)n(CC(=O)Nc2cccc(C(F)(F)F)c2)c(N2CCOCC2)n1,.,.,40.9%,.,.,.
CCc1ccc(/C=C2\SC(=S)N(CCCC(=O)Nc3ccccn3)C2=O)cc1,?,?,73.7%,0.282µM*,-18.4%,1.41µM*
Cn1c(CCC(=O)Nc2ccc(S(C)(=O)=O)cc2)nc2cc(S(=O)(=O)N3CCOCC3)ccc21,0.6%,-9.8%,472.9%,.,.,.
Cc1ccc(-c2nc3c(c(SCC(=O)N4CCOCC4)n2)Cc2c(CO)cnc(C)c2O3)cc1,10.3µM*,23.1µM*,0.0%,4.5%,?,-18.2%
CC(C)c1ccc(-c2noc(SCC(=O)N3CCCCC3C)n2)cc1 (configuration not stated),14.6µM*,?,-11.4%,.,.,.
COc1ccccc1C(=O)N1CC[C@H]2COC(=O)N2c2cc(C)ccc2C1,.,.,-23.9%[176 µM],.,.,.
CCC/C=C/c1ccc(CN2C(C(C)C)C(=O)N(Cc3cn(CC4CCCCC4)nn3)CCS2(=O)=O)cc1 (configuration not stated),11.6µM*,16.4µM*,0.0%,.,.,.
Cn1c(=O)c2c(-c3ccc(F)cc3)n(CC(N)=O)cc2n(C)c1=O,.,.,-23.8%,.,.,.
CC(C)(C)c1coc([C@@H]2COCCN2C2CCCCC2)n1,.,.,35.9%[176 µM],.,.,.
Cc1cccc(C(=O)Nc2ccc(S(=O)(=O)N3CCC(c4nc5ccccc5s4)CC3)cc2)c1,?,-21.8%,-0.1%,.,.,.
O=C1NCN(Cc2ccc(Cl)cc2)C12CCN(Cc1ccsc1)CC2,.,.,57.9%,.,.,.
O=S(=O)(c1ccccc1)c1nnn2c1nc(NC1CCN(Cc3ccccc3)CC1)c1cc(Cl)ccc12,4.11µM*,7.31µM*,-13.9%,-39.0%,7.5%,?
O=C(NCCc1csc(-c2ccc(F)cc2)n1)c1ccc(Br)o1,?,23.1µM*,-6.8%,.,.,.
CC(NC(=O)c1ccc2c(c1)CCN2S(=O)(=O)c1ccc(Cl)cc1)c1ccccc1 (configuration not stated),?,11.6µM*,?,.,.,.
Cc1cc(NC(=O)c2cc(-c3ccccc3C)nc3ccccc23)no1,20.6µM*,?,?,-8.7%,-19.3%,-4.0%
CCOC(=O)c1c(NC(=O)CN2CCCCC2)sc2c1CCN(C(=O)OCC)C2,?,?,18.0%,-20.3%,?,8.1%
CCOC(=O)c1ccc(NC(=O)c2c(NC(=O)CCC(=O)O)sc3c2CCCCC3)cc1,29.1µM*,0.1%,20µM*,10µM*,?,1.4%
O=C(NCC1CCCO1)/C(=C\c1cccc([N+](=O)[O-])c1)NC(=O)c1ccccc1 (configuration not stated),2.1%,6.4%,0.0%,15.3%,24.6%,12.7%
O=C(c1cccs1)c1no[n+]([O-])c1C(=O)c1cccs1,2.31µM*,1.84µM*,.,11.2µM*,?,11.2µM*
SMILES,DT40 TDP1 no CPT,DT40 TDP1 CPT,12-LOX inh,RORg inh,ELG1 DNA repair,VP16 counter
CCOCC(=O)Nc1nc2ccc(OCC)cc2s1,?,?,-7.1%,?,?,?
CN1CCN(CC(=O)Nc2nc(-c3ccccc3)cs2)CC1,-0.1%,-6.8%,-13.6%,27.1%,?,3.9%
CCC[N+](C)(C)c1ccc(/C=C/c2ccnc3ccccc23)cc1,0.178µM*,0.0251µM*,.,.,.,.
CCN(CC(=O)NCc1ccc(F)cc1)Cc1cc(=O)n2ccsc2n1,-26.3%,5.5%,2.0%,6.1%,3.9%,-0.9%
O=C(Cc1ccc(Cl)cc1)NCC(=O)N1CCN(c2ccccc2)CC1,23.1µM*,29.1µM*,-0.8%,?,-25.1%,-11.6%
CC1(C)Cc2nc3oc4c(=O)n(CC(=O)Nc5ccccc5)cnc4c3cc2CO1,-17.6%,-26.7%,1.7%,30.2%,12.1%,2.5%
Cc1ccc(C(=O)Nc2cccc(-c3nc(CNC(=O)c4cccc(C)c4C)c(C)o3)c2)s1,20.6µM*,23.1µM*,9.2%,.,.,.
CCN(CC)C(=O)C1=C(C)N(Cc2ccc(F)cc2)C(=O)C(CC(=O)NC(c2ccccc2)c2ccccc2)C1 (configuration not stated),20.6µM*,?,?,.,.,.
O=C(CCN1C(=O)/C(=C\c2ccccc2F)SC1=S)N1CCOCC1,0.731µM*,?,?,.,.,.
O=C(O)CN1CCN(Cc2ccc(OCCc3ccccc3)cc2)CC1=O,.,.,7.9%,.,.,.
COc1ccccc1N1CCN(CC(=O)c2ccc(F)cc2)CC1,-22.2%,-21.0%,1.12µM*,-8.5%,-5.1%,-8.5%
Cc1noc(C)c1COc1ccc(C(=O)OCC(=O)NCc2ccccc2Cl)cc1,29.1µM*,?,0.2%,9.7%,-3.5%,7.2%
COCC1CCCCN1C(=O)c1cc(COc2ccc3ncccc3c2)on1 (configuration not stated),0.92µM*,1.16µM*,0.2%,-39.5%,?,7.08µM*
O=C(c1ccc(F)cc1)N1CCN(c2nnc3ccccn23)CC1,.,.,-2.2%,.,.,.
